Test results from the supplement of paper PMC6555819.

Assays:
Assay in all cases: PBM binding z-score (relative to random genomic background probes); higher = stronger binding; sequences stand for … in GC…GCGATTGACAGCGTAGAATGAAGG
[1] = system: FXR:RXRa (NR concentration 270 nM, RXRa partner concentration 90 nM)
In short: (§1)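 Random background probes are the reference for binding z-scores. These scores derive from regression-normalized fluorescence on custom Agilent 4×180K protein-binding microarrays incubated 1 h with ligand-free nuclear receptor dimers. Binding was detected with antibodies against each partner (one per run).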

[2] = system: LXRa:RXRa (NR concentration 270 nM, RXRa partner concentration 90 nM)
In short: as §1

[3] = system: LXRa homodimer (NR concentration 270 nM)
In short: as §1

[4] = system: LXRb:RXRa (NR concentration 270 nM, RXRa partner concentration 90 nM)
In short: as §1

[5] = system: LXRb homodimer (NR concentration 270 nM)
In short: as §1

[6] = system: PPARa:RXRa (NR concentration 270 nM, RXRa partner concentration 90 nM)
In short: as §1

[7] = system: PPARg:RXRa (NR concentration 180 nM, RXRa partner concentration 90 nM)
In short: as §1

[8] = system: PPARg:RXRa 270nM:90nM, anti-RXR (NR concentration 270 nM, RXRa partner concentration 90 nM)
In short: as §1

[9] = system: PPARg:RXRa 30nM:10nM, anti-RXR (NR concentration 30 nM, RXRa partner concentration 10 nM)
In short: as §1

[10] = system: PPARg:RXRa 90nM:30nM, anti-RXR (NR concentration 90 nM, RXRa partner concentration 30 nM)
In short: as §1

Sequence	PBM binding z-score [1]	PBM binding z-score [2]	PBM binding z-score [3]	PBM binding z-score [4]	PBM binding z-score [5]	PBM binding z-score [6]	PBM binding z-score [7]	PBM binding z-score [8]	PBM binding z-score [9]	PBM binding z-score [10]
CTAACTAGGTCAAGAGGTCAAAGTCCGCTTCCCG	6.96	6.46	6.71	5.78	2.03	6.55	10.3	8.4	7.88	8.64
CTCGAAAAGTCGGTTGAGGTGAGTATACGGATAA	0.673	0.0454	-0.319	-4.02e-05	-0.053	0.458	-0.07	-0.172	0.085	-0.0769
CCTTACGGGTCAAAGTTATAGCACGGGTGGTACG	6.21	3.95	0.182	3.42	0.711	5.06	5.04	5.46	2.56	4.63
AATACAGGGGCACTAGGCCAGAGTAGGTACGAAT	-0.0916	0.117	-0.197	0.693	-0.000441	1.5	2.84	2.51	0.512	1.26
CCTACTGGGCCATCAGGTCAGTGATATCAACGTT	0.148	0.0376	0.047	0.311	-0.379	1.91	2.01	2.42	0.364	1.92
CGTCCAAGGTCATAGGATGTCAGTGAAGACAGAT	7.4	5.86	1.1	4.02	0.568	5.6	4.69	5.42	1.9	3.95
TCTCGGAGGACGCGAAAGGTCAGAGCTCGACATC	2.41	3.21	1.27	2.37	-0.501	3.2	1.67	3.46	2.47	3.21
GATACTGGGTCAAGGCCAGAGTACGCGTATTGAT	2.37	1.21	-0.0541	1.22	-0.791	4.05	5.9	5.27	2.7	4.74
ATCTCTAGGTAACGATAGTTCAGTGAATGCAAAT	0.157	4.89	0.491	1.33	0.408	0.791	0.696	0.807	0.214	0.514
TCTGGTAGATCAATAGAGGTTAAGAAAGTGCGCT	0.764	3.4	0.62	1.81	-0.161	1.62	-0.137	1.4	2.44	1.78
ATAAGTAGGTTAGCTGGGGTCATTCAGACTAGGC	4.71	5.52	3.28	4.94	1.18	5.41	6.1	5.42	3	5.01
CCTTACGGGTCACGAGGTTATAGCTCGACGAGCG	6.98	4.79	0.064	3.92	0.048	6.3	7.52	6.72	3.42	5.91
GCTAGTTGGGCAGTAAAAGGTCACACACCGGTCG	3.19	4.3	4.34	3.64	0.418	4.28	2.12	3.8	1.65	3.19
TCTGCTAGGGCAACGATGGTCAGCTAATCTGCTA	-0.264	-0.36	-0.78	-0.55	-0.884	0.0492	0.028	0.551	1.02	0.846
ACATACGGGTCAACGAGGTTATAGCACGCGTATA	5.59	4.74	0.827	3.97	0.73	5.39	5.65	4.94	1.99	3.86
GGAACGAGGGGATTCGAGTTGATAGCATGGCGAT	-0.431	-0.53	-0.577	-0.641	-0.654	-0.413	0.315	-0.471	-0.474	-0.523
TAGCCTAGGTCATCCAGGGGCCAGTATAGAAAGC	4.4	3.37	0.176	2.82	0.318	3.66	2.57	2.47	0.738	1.52
CGTCCAAGGTCAAAGCTCAGTGAAGAGATGACGG	7.32	5.36	0.938	3.83	0.937	5.37	4.98	5.4	2.13	4.12
CCTAGCAGGCCAATCTTGGTCACTCAAGGCTTGA	-0.234	-0.221	-0.7	-0.577	-0.715	-0.114	-0.277	-0.609	-0.894	-0.992
CCGACTAGGGCAAGGTTACCATAACGCACAGCCA	0.299	0.666	-0.117	0.701	-1.03	1.93	3.55	3.99	1.61	3.28
CCGACCGGGGCATAAGGTTACCATAAGCCAGCCC	0.604	1.92	-0.254	0.72	-1.04	1.75	1.09	1.45	-0.188	0.731
ACTAGTTGGTCAGCTGAGGTTACACACAATTCGG	1.56	0.761	0.139	1.29	0.188	1.42	0.989	0.496	0.134	0.586
CTACCAAGGTGATCAAGGTCGTTGATTACTATTC	0.873	0.837	0.0949	1.29	-0.12	1.65	0.258	0.508	-0.15	0.529
TAGCCTAGGTCATGGGGCCAGTATAGTACGCATC	4.54	3.52	0.182	2.77	0.0614	4.31	3.62	3.29	0.919	2.66
ATATGTAGGTTAGCTGGGGTGATTCAGACTAGGC	2.08	0.979	0.289	1.32	0.553	2.85	3.26	2.89	0.853	1.94

Sequence	PBM binding z-score [1]	PBM binding z-score [2]	PBM binding z-score [3]	PBM binding z-score [4]	PBM binding z-score [5]	PBM binding z-score [6]	PBM binding z-score [7]	PBM binding z-score [8]	PBM binding z-score [9]	PBM binding z-score [10]
AGAACGAGAGCAATGAGTTGATAGCACGGGTGGC	-0.715	-0.7	-0.726	-0.759	-0.725	-0.447	0.796	-0.0173	-0.196	0.0595
GCTATTAGTTGAATGGGCAACCGAATGATTCTCG	-0.277	-0.309	-0.219	-0.351	-0.317	-0.737	0.129	-0.166	-0.146	0.0794
CCTGCTAGGTCAATGGTCAGCTTAAGCAGCTCGC	3.08	2.28	-0.0012	1.51	-0.1	3.13	4.41	5.21	2.37	4.79
ACTAGCAGGCCAAGTTTGGGTCACTCAAACAAAG	0.133	0.0719	-0.339	0.663	-0.95	1.49	0.094	0.413	-0.485	0.0599
CATATAGGGTCAGCTAGGCCAGAGTAGGGACGGC	4.43	3.32	-0.142	2.24	0.223	4.44	3.29	3.31	0.812	2.26
CCGACTGGGGCAAAGGTGACCATACTCAGTACGA	0.275	0.171	-0.478	0.634	-1.65	4.77	10.3	8.5	8.35	9.3
TCTATTAGTTGTTTAGGGCAACCGAAACAGCGGA	0.479	0.468	0.25	0.727	1.15	0.938	-0.0257	2.1	3.88	2.99
ATATGTAGGTTACATCCGGATCATTCAGGCTATG	0.642	3.17	0.493	1.65	0.498	3.35	5.19	4.14	1.64	3.4
TCTGCTAGGTCAACGATGGTCAGCTGATCTGCTA	3.18	2.66	-0.222	1.72	0.146	3.35	2.72	3.15	1.81	2.66
GCAGACAGGTGAAACGCAGGTAACCCAGGGTGGC	-0.174	-0.00229	-0.737	-0.377	-1.23	0.855	0.586	-0.135	-0.728	-0.633
ATACCAATGTGATCGTGAGGTCGTTGATACTAAC	1.13	0.684	0.704	0.894	-0.063	0.905	0.346	0.198	0.123	0.295
TCTAGTTGGTCAAAGATCACACACTCGAAATGCG	1.08	0.894	0.461	1.25	0.389	3.18	5.95	6.52	5.72	6.88
TCATATAGGTAAAGGAGAAAGTCGAACGATATGA	0.86	0.393	-0.261	0.259	-0.317	1.11	1.53	2.56	3.86	3.22
GCATATAGGTAATACAAAGTGAAAGTCCGATTGT	-0.614	-0.368	-0.219	-0.304	-0.361	0.632	1.12	0.884	0.583	0.849
TCATATAGGTAAACAGGAGAAAGTCCGTAAGTTA	0.871	0.628	-0.02	0.291	-0.116	0.987	1.23	2.26	3.93	3.07
GCTGCTAGATCAACTGATGGTCAGCTAAAGCTCG	-0.351	-0.658	-0.708	-0.94	-1.09	-0.675	-0.337	-0.606	-0.466	-0.434
CGGCCAAGGTCAGAGAGGTCAGTGAATGCCGAGT	6.02	5.04	2.26	4.41	-0.527	4.79	3.72	4.34	0.655	2.75
CGAACTAGGTCATTGACATGACAGTGAATAGTAA	5.2	3.24	0.582	2.31	-0.197	4.88	7.61	6.52	3.97	6.29
CCTAGCAGGCCAGGGCCACTCAAGCATTTCGCTT	-0.787	-0.944	-0.625	-1.04	-1.61	-0.638	-0.367	-1.16	-1.24	-1.48
ACTAGCAGGCCAAGTTTGTGTCACTCAAACAAAG	-0.566	-0.667	-0.358	-0.814	-0.886	-0.219	-0.46	-0.574	-0.538	-0.746
GGAACGAGGGCAAGCTGATAGCAGAGTTTGATGG	0.351	0.065	-0.473	0.0396	-1.04	1.37	0.979	0.733	-0.285	0.3
ACTAGCAGGCCACGGGTCACTCAAGATTAGTCCG	0.933	1.15	-0.0855	1.3	-0.734	2.7	3.18	3.72	1.75	3.53
TCAGACAGGTGAAGGTAATTCAGGTACGCAGTCG	1.15	1.22	-0.0461	1.11	0.0602	1.41	0.743	2.25	3.9	3.02
TCTAGCAGGCAAGAGGGTCACTCAAGAGGTACGG	0.555	0.86	-0.678	1.18	-1.24	2.25	1.01	1.76	1.7	1.82
